In PubChem BioAssay AID1159580 (chemical genetic matrix, 2015):
Values joined by “and” are separate entries in the source; they are usually repeats but may differ in a detail not shown here. Equal values may be shown once. Hit rate of the full screen: of about 5,500 compounds, about 2,000 (36%) were called active. Inconclusive results (about 18%) are left out. No stated cut-off is given here; in the data, active means normalized growth mostly below about 0.91 (no sharp cut-off); inconclusive means no clear call, values can overlap the other calls; inactive means mostly above about 0.92. The list shows a part of the results.

Assay: chemical genetic growth profiling, strain panel (AID 1159580);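 further: tested at 20 µM; growth read once vehicle control cultures reached saturation at 30 °C; 1 = growth at the plate median or of vehicle wells; lower values mean less growth of the strain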
Settings: S. cerevisiae deletion strains, growth OD

Measured: normalized growth

CNCCCN1c2ccccc2CCc2ccccc21
inactive: locus YAL013W, strain DEP1, hits give low values 0.993 | locus YAL021C, strain ccr4, hits give low values 1 | locus YAL026C, strain drs2, hits give low values 0.985 | locus YAL030W, strain snc1, hits give low values 1.03 | locus YAL040C, strain CLN3, hits give low values 1 | locus YBL061C, strain skt5, hits give low values 1.02 | locus YBR009C, strain hhf1, hits give low values 0.972 | locus YBR021W, strain FUR4, hits give low values 1 | locus YBR023C, strain chs3, hits give low values 1.02 | locus YBR171W, strain sec66, hits give low values 1.03 | locus YBR229C, strain ROT2, hits give low values 1.01 | locus YBR231C, strain swc5, hits give low values 1.02 | locus YBR279W, strain paf1, hits give low values 0.996 | locus YCL011C, strain gbp2, hits give low values 0.994 | locus YCL016C, strain dcc1, hits give low values 0.988 | locus YCL029C, strain bik1, hits give low values 1 | locus YCL061C, strain MRC1 (second series), hits give low values 0.994 | locus YCL061C, strain MRC1, hits give low values 1.04 | locus YCL069W, strain vba3, hits give low values 1.02 | locus YCR088W, strain abp1, hits give low values 1.02 | locus YDL005C, strain med2, hits give low values 1.03 | locus YDL035C, strain GPR1, hits give low values 1.02 | locus YDL040C, strain nat1, hits give low values 1.02 | locus YDL074C, strain BRE1, hits give low values 1 | locus YDL101C, strain DUN1, hits give low values 1 | locus YDL134C, strain PPH21, hits give low values 1.02 | locus YDL185W, strain tfp1, hits give low values 1 | locus YDL192W, strain arf1, hits give low values 0.997 | locus YDR001C, strain nth1, hits give low values 1.02 | locus YDR069C, strain doa4, hits give low values 1.05 | locus YDR101C, strain arx1, hits give low values 1.01 | locus YDR137W, strain rgp1, hits give low values 1.1 | locus YDR150W, strain NUM1, hits give low values 1.01 | locus YDR159W, strain sac3, hits give low values 0.987 | locus YDR162C, strain NBP2, hits give low values 1.02 | locus YDR195W, strain ref2 1.07 | locus YDR297W, strain sur2, hits give low values 1.03 | locus YDR318W, strain mcm21, hits give low values 0.993 | locus YDR334W, strain swr1, hits give low values 1.01 | locus YDR335W, strain msn5, hits give low values 1.02 | locus YDR363W, strain ESC2, hits give low values 0.997 | locus YDR388W, hits give low values 0.992 | locus YDR392W, strain spt3, hits give low values 0.91 | locus YDR502C, strain sam2, hits give low values 1.01 | locus YEL003W, strain gim4, hits give low values 1.02 | locus YEL037C, strain rad23, hits give low values 1.01 | locus YEL061C, strain CIN8 (second series), hits give low values 1.01 | locus YEL061C, strain CIN8, hits give low values 1.01 | locus YER002W, strain NOP16, hits give low values 0.983 | locus YER015W, strain faa2, hits give low values 1.01 | locus YER016W, strain bim1, hits give low values 0.991 | locus YER110C, hits give low values 0.999 | locus YER111C, strain swi4, hits give low values 1.01 | locus YER155C, strain BEM2 (second series), hits give low values 1.05 | locus YER155C, strain BEM2, hits give low values 1.01 | locus YER167W, strain BCK2, hits give low values 1.01 | locus YFR010W, strain ubp6, hits give low values 1.01 | locus YGL078C, strain dbp3, hits give low values 0.994 | locus YGL086W, strain mad1, hits give low values 0.991 | locus YGL167C, strain pmr1, hits give low values 1.02 | locus YGL173C, strain kem1, hits give low values 1.02 | locus YGL227W, strain vid30, hits give low values 1.01 | locus YGL240W, strain doc1, hits give low values 1.06 | locus YGL248W, strain PDE1, hits give low values 0.992 | locus YGL253W, strain hxk2, hits give low values 0.996 | locus YGR135W, strain pre9, hits give low values 0.986 | locus YGR252W, strain gcn5, hits give low values 0.94 | locus YHR013C, strain ard1, hits give low values 0.984 | locus YHR027C, strain rpn1, hits give low values 0.999 | locus YHR030C, strain SLT2, hits give low values 1.01 and 1.02 | locus YHR079C, strain IRE1 (second series), hits give low values 1 | locus YHR079C, strain IRE1, hits give low values 1.01 | locus YHR094C, strain hxt1, hits give low values 0.995 | locus YHR129C, strain ARP1, hits give low values 1.01 | locus YHR142W, strain chs7, hits give low values 0.993 | locus YHR200W, strain rpn10, hits give low values 1.01 | locus YIL066C, strain RNR3, hits give low values 1.01 | locus YIL073C, strain SPO22, hits give low values 0.964 | locus YIL125W, strain kgd1, hits give low values 1 | locus YIR030C, strain dcg1, hits give low values 0.999 | locus YJL092W, strain hpr5, hits give low values 1.01 | locus YJL095W, strain BCK1 (second series), hits give low values 1.01 | locus YJL095W, strain BCK1, hits give low values 0.979 and 1.02 | locus YJL115W, strain asf1, hits give low values 0.999 | locus YJL129C, strain trk1, hits give low values 1.04 | locus YJL134W, strain LCB3, hits give low values 1 | locus YJL154C, strain vps35, hits give low values 1.01 | locus YJL164C, strain tpk1, hits give low values 0.984 | locus YJL166W, strain qcr8, hits give low values 1.06 | locus YJL168C, strain set2, hits give low values 1 | locus YJL187C, strain SWE1 (second series), hits give low values 0.998 | locus YJR043C, strain POL32, hits give low values 1.01 | locus YJR066W, strain TOR1, hits give low values 0.98 | locus YJR075W, strain HOC1, hits give low values 0.968
